Assay results from PubChem BioAssay (NCATS).
Inconclusive results are not listed. Calls of active or inactive are those of the source. The call rests on the fitted dose curve; in most records, active means well fitted activation curve with a large enough effect; inconclusive means small, poorly fitted or top-dose-only effect; inactive means flat fitted curve, though single readings scatter.

Experiment: Primary redox qHTS assay for identification of artifact compounds. (AID 1845223)
Details: Amplex Red/HRP redox cycling with DTT, fluorescence; series mostly up to 53.8 µM; redox activity (% of DA3003): at the top concentration
Source text: PI: Alexander Tropsha Ph.D.
UNC Eshelman School of Pharmacy
University of North Carolina, Chapel Hill, North Carolina
Hits from high-throughput screening (HTS) of chemical libraries are often false positives due to their interference with the assay detection technology. In response to this problem, we generated the largest publicly available library of chemical liabilities and developed a free webtool to predict HTS artifacts, both of which are described herein. More specifically, we generated, curated, and integrated HTS datasets for thiol reactivity, redox activity, and luciferase (firefly and nano) activity. Using these curated datasets, we developed and validated several Quantitative Structure-Interference Relationship (QSIR) models to predict nuisance behavior. […] These models were employed for virtual profiling of the National Center for Advancing Translational Science's (NCATS) in-house library, and 256 compounds for each assay were selected for the experimental validation of nuisance behavior. The BA for these external predictions ranged from 58 to 78% for compounds within the applicability domains of the models. […] The models developed in this study, along with aggregation models previously developed by our group (SCAM Detective) were implemented in "Liability Predictor," an online tool which may be used as part of chemical library design or for triaging HTS hits. Both the models and the curated datasets are publicly available at https://liability.mml.unc.edu/.
SEQUENCE No. (e.g., 1, 2, 3, etc.); […] (e.g., Cells, Incubation, Reagent, etc.); VALUE; DESCRIPTION.
1; Reagent; 3 uL; Amplex Red and HRP mixture.
2; Compounds and control; 16 nL; Kalypsis pin tool (Wako USA) equipped with a 1536-well pin head. […]
6; Detection; Fluorescence, ViewLux microplate reader, 525 nm excitation, 598 nm emission.
NOTES (numbers refer to Sequence numbers above)
1. 3 uL of a mixture containing Amplex Red (25 uM final concentration) and horseradish peroxidase (HRP; 250 mU/mL final concentration) in assay buffer (HBSS) was dispensed into all wells of a 1536-well assay plate (solid-bottom black plate; Greiner Bio One, Monroe, NC).
2. A Wako Pin-tool (Wako Automation, Richmond, VA) was used to transfer 16 nL of compounds (consisting of 7-plates in qHTS format, final concentration range 18.3 nM to 114 uM) or control DA3003 (final concentration range 1.22 nM to 40 uM).
3. 15 min. incubation at room temperature protected from light.
4. 1 uL of DTT (prepared fresh; final concentration 250 uM) was dispensed for a final assay volume of 4 uL.
5. Plates were centrifuged (121xg, 15 seconds) and incubated for 30 minutes at room temperature protected from light.
6. Samples were read for fluorescence (Ex/Em = 525(20)/598(25) nm) on a ViewLux CCD imager (PerkinElmer). Data were normalized to DMSO (0% activity) and DA3003 (10 uM final concentration; 100% activity) and the resulting percent inhibition data were fitted to a 4-parameter Hill equation using NCATS in-house software.

Row | Structure (SMILES) | redox activity (% of DA3003)
1 | COc1ccc(CN2C(=O)C(=O)c3cc(S(=O)(=O)N4CCC[C@H]4COc4cccnc4)ccc32)cc1 | -3.39% (inactive)
2 | C[C@@H]1O[C@@H](O[C@@H]2CO[C@@H](O[C@H]3CC[C@@]4(C)C(CC[C@]5(C)C4CC=C4[C@@H]6CC(C)(C)CC[C@]6(C(=O)O[C@@H]6O[C@H](CO)[C@@H](O)[C@H](O)[C@H]6O)CC[C@]45C)[C@]3(C)CO)[C@H](O)[C@H]2O[C@@H]2O[C@H](CO)[C@@H](O)[C@H](O)[C@H]2O)[C@H](O)[C@H](O)[C@H]1O (stereo not given in full) | 7.97% [at 11.5 µM] (inactive)
3 | COc1cc(C2c3cc4c(c(O)c3CC(CO)C2C(=O)O)OCO4)cc(OC)c1O (stereo not given) | -3.1% [at 25.6 µM] (inactive)
4 | C=C1CCC2C(C(C)(C)O)CCC2(C)CC(O)C(=C)CCC1O (stereo not given) | -10.8% (inactive)
5 | C=CC(=O)N1CCN(C(=O)CNc2cc(I)c(Cl)cc2O)CC1 | -4.67% (inactive)
6 | COC(=O)C1=CO[C@@H](O[C@@H]2O[C@H](CO[C@@H]3O[C@H](COC(=O)/C=C/c4cc(OC)c(O)c(OC)c4)[C@@H](O)[C@H](O)[C@H]3O)[C@@H](O)[C@H](O)[C@H]2O)[C@@H]2C(CO)=CC[C@H]12 | 9.5% [at 25.6 µM] (inactive)
7 | C=C1[C@@H]2CC[C@@H]3[C@@](CCC4C(C(=O)O)(C(=O)O)C[C@@H](O[C@@H]5O[C@H](CO)[C@@H](O)[C@H](O)[C@H]5OC(=O)CC(C)C)C[C@]43C)(C2)[C@H]1O (stereo not given in full) | -17% [at 25.6 µM] (inactive)
8 | CCOC(=O)Nc1cc(-c2ccc(C)c(NS(C)(=O)=O)c2)nn2c(C)nnc12 | 5.01% (inactive)
9 | CCCC(=O)O[C@@H]1[C@@H]2[C@@H](OC(C)=O)[C@]3(C)C(=O)[C@H]4[C@@H](OC(C)=O)C(C)(C)C[C@H]4[C@]3(C)C(=O)[C@@]2(OC(C)=O)C[C@@H]1C | -10.7% [at 25.6 µM] (inactive)
10 | CC1=C2C[C@H]3O[C@@]3(C)CCC3O[C@@]3(C)C[C@@]2(O)OC1=O (stereo not given in full) | -15.5% (inactive)
11 | COc1c2c(c(C)c3c1C(=O)OC3)OC1(C)CC(O)C(C(C)(C)O)C(C)(CCC(=O)O)C1C2 (stereo not given) | -11.4% [at 25.6 µM] (inactive)
12 | N=c1nc2n(cc1F)C1OC(CO)C(O)C1O2 (stereo not given) | -2.56% (inactive)
13 | C=C(C)C(=O)OC1CC2(C)OC(=CC2=O)C(=C)CC2OC(=O)C(COC)C12 (stereo not given) | 14.6% (inactive)
14 | CC/C=C/CC1=C(CCCCC(CCC(=O)O)OC(C)=O)CCC1=O (stereo not given) | 16.8% (inactive)
15 | C[C@@H]1O[C@@H](O[C@H]2[C@H](O[C@H]3[C@H](O[C@H]4CC[C@@]5(C)C(CC[C@]6(C)C5CC=C5[C@@H]7CC(C)(C)CC[C@]7(C(=O)O[C@@H]7O[C@H](CO)[C@@H](O[C@@H]8O[C@@H](C)[C@H](O)[C@@H](O)[C@H]8O)[C@H](O)[C@H]7O)CC[C@]56C)C4(C)C)OC[C@H](O)[C@@H]3O)O[C@H](CO)[C@@H](O)[C@@H]2O)[C@H](O)[C@H](O)[C@H]1O (stereo not given in full) | 19.8% [at 11.5 µM] (inactive)
16 | CCNCc1nc2c(N)nc3ccccc3c2n1CC(C)(C)O | -5.16% (inactive)
17 | O=C(O)/C=C/c1ccc(O)c(O[C@@H]2O[C@H](CO)[C@@H](O)[C@H](O)[C@H]2O)c1 | -18.3% (inactive)
18 | O=C(OC[C@@]1(O)CO[C@@H](O[C@H]2[C@H](Oc3ccc(O)cc3)O[C@H](CO)[C@@H](O)[C@@H]2O)[C@@H]1O)c1ccc(O)cc1 | -14.2% [at 25.6 µM] (inactive)
19 | COc1ccc(-c2cnc3ccc(NCc4ccc(S(N)(=O)=O)cc4)nn23)cc1OC | -3.61% (inactive)
20 | COC1C(CO)OC(n2cnc3c(=O)[nH]cnc32)C1O (stereo not given) | 0.947% (inactive)

Row | Structure (SMILES) | redox activity (% of DA3003)
21 | CC(O)/C=C/C1(O)C(C)C(O[C@@H]2O[C@H](CO)[C@@H](O)[C@H](O)[C@H]2O)C(O)CC1(C)C (stereo not given in full) | -13.3% [at 25.6 µM] (inactive)
22 | COC1CC(O[C@H]2CC[C@@]3(C)C(CCC4C3[C@H](OC(C)=O)[C@@H](OC(=O)/C=C/c3ccccc3)[C@]3(C)C(C(C)=O)CC[C@]43O)C2)OC(C)C1OC1CC(OC)C(OC2CC(OC)C(OC3OC(C)C(OC4OC(CO)C(O)C(O)C4O)C(OC)C3O)C(C)O2)C(C)O1 (stereo not given in full) | -6.18% [at 11.5 µM] (inactive)
23 | C=C1CCC2C(C)(C)CCC[C@]2(C)[C@H]1C/C=C(\CO)C(=O)C(=O)O (stereo not given in full) | 17.9% (inactive)
24 | CC(O)(CC(=O)O)CC(=O)OCc1ccc(O[C@@H]2O[C@H](CO)[C@@H](O)[C@H](O)[C@H]2O)cc1 (stereo not given in full) | -15.7% [at 25.6 µM] (inactive)
25 | CC(C)N(CCCCOCC(=O)NS(C)(=O)=O)c1cnc(-c2ccccc2)c(-c2ccccc2)n1 | 3.73% (inactive)
26 | Cc1cccc(/C=N/Nc2cc(N3CCOCC3)n3nc(-c4ccncc4)cc3n2)c1 | -3.95% (inactive)
27 | Cc1ccc([N+](=O)[O-])cc1S(=O)(=O)N(C)/N=C/c1cnc2ccc(Br)cn12 | 11% (inactive)
28 | C[C@@H]1[C@H]2[C@H](O[C@@H]3O[C@H](CO)[C@@H](O)[C@H](O)[C@H]3O)OC=C(C(=O)O)[C@H]2C[C@@H]1O | -11.6% (inactive)
29 | O=S(=O)(Nc1ccccn1)c1ccc(N=Cc2c(O)[nH]c3ccc4ncsc4c23)cc1 | -4.81% [at 11.5 µM] (inactive)
30 | CN1CCC(Nc2nc(Nc3ccc(Oc4ccccc4)cc3)c3c(=O)[nH]cc(Br)c3n2)CC1 | -4.16% (inactive)
31 | COc1cc2c(cc1O)[C@H](c1ccc(O[C@@H]3O[C@H](CO)[C@@H](O)[C@H](O)[C@H]3O)c(OC)c1)[C@@H](CO)[C@](O)(CO)C2 | -11.2% [at 25.6 µM] (inactive)
32 | Nc1nc(-n2cc(C(=O)O)c(=O)c3cc(F)c(N4CC(O)C4)c(Cl)c32)c(F)cc1F | -1.29% (inactive)
33 | OCC(CO[C@@H]1O[C@H](CO)[C@@H](O)[C@H](O)[C@H]1O)c1ccc2c(c1)OCO2 (stereo not given in full) | -11.2% (inactive)
34 | COc1cc2c(cc1O)CC[C@H]1[C@@H]2CC[C@]2(C)[C@H](O)CC[C@@H]12 | -3.24% (inactive)
35 | O=C(/C=C/c1cccc(S(=O)(=O)Nc2ccccc2)c1)NO | -4.93% [at 25.6 µM] (inactive)
36 | C=C1CCC2C(C)(COC(C)=O)CCCC2(C)C1CCC(C)CC(=O)O (stereo not given) | 1.74% (inactive)
37 | CC(=O)NC1C(OC(C)(C)C2CCC3(C)C=C(C4CCC5C4(C)CC(O)C4OC(C(C)(C)O)CCC45C)CCC3O2)OC(CO)C(O)C1O (stereo not given) | 13.3% [at 25.6 µM] (inactive)
38 | Cc1cc(-c2cc(O)ccc2Cl)cc2nnc(Nc3ccc(OCCN4CCCC4)cc3)nc12 | -6.42% (inactive)
39 | CCOc1ccc2nc(SCCN3CCOCC3)[nH]c2c1 | -0.0239% (inactive)
40 | CC(C)=CCC/C(C)=C/CO[C@@H]1O[C@H](CO)[C@@H](O)[C@H](O)[C@H]1O | -1.57% (inactive)
